From PubChem BioAssay
Only some compounds are listed: those with a hit (about 1.7% of all), similar ones and a draw of the others.
HEK293 tox: cytotoxic in the GLP-1 receptor inverse agonist counter-screen; HEK293 cAMP-luciferase reporter cells, luminescence, 24 h; Potency, µM (titrated, usually from 38.3 µM), without a hit: at the top dose activity change, negative = inhibition, actives largely listed as inhibitors; 410,000 tested, 0.13% active; AID 624418;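 note: loss of luciferase light is scored as toxicity; % is set by controls: 0 for no effect and ±100 for the full control effect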
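Compound-treated cells are incubated 24 hr at 37 deg C under 5% CO2 after a 12 hour attachment period, then luciferase detection reagent is added and luminescence is measured following 12 min at room temperature; lowered signal indicates toxicity.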
PTHR1 ag: agonists of human PTHR1 parathyroid hormone receptor | 410,000 tested, 0.075% active | Potency, µM (doses to about 115 µM), for inactives: at the top dose activation, hits mostly activators | HEK293 GP2 PTHR1 cells, GloSensor cAMP luminescence, 1 h | AID 743266 | Q03431; note: nearly all actives have a fitted effect of over 55% in size
Target sequence (Q03431 whole entry, looked up): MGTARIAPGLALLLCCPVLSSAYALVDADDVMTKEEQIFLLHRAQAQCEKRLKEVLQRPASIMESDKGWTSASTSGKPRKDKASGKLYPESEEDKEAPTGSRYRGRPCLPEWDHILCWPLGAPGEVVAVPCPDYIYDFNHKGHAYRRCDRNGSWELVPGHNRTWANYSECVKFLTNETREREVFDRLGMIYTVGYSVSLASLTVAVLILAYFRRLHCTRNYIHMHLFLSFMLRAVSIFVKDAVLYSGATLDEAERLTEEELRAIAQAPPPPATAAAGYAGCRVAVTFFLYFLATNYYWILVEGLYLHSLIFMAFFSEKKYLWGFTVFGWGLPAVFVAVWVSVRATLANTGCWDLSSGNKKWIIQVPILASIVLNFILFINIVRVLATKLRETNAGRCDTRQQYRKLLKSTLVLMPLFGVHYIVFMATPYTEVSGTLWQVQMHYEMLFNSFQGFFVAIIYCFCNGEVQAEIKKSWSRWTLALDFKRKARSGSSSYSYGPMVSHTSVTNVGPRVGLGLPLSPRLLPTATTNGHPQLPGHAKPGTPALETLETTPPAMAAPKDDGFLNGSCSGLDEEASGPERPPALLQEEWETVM
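HEK-293-derived GP2 cells expressing PTHR1 and a GloSensor cAMP reporter, 3,000/well, plated overnight, given luciferin plus IBMX (each 0.5 mM as added) for 1 h at 37 °C, then compound for 1 h at 37 °C. Luminescence was read after 15 min at room temperature.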
GLP1R ag: activates the human GLP-1 receptor; P43220; HEK293 GLP-1R CRE-luciferase, luminescence, 4-6 h; cells express a hypersensitive GLP-1R form; Potency, µM (top dose mostly 45.6 µM), without a hit: at the highest dose activation, most hits filed as activators; 380,000 tested, 0.007% active; AID 624172; note: % of control where 0% means no effect
GLP-1R inv ag: acts as inverse agonist at human GLP-1 receptor | P43220 | HEK293 GLP-1R CRE-luciferase, luminescence, 24 h; GLP-1R form is constitutively active | Potency, µM (top dose mostly 38.3 µM), for the others: at the highest dose activity change, negative = inhibition, hits mostly inhibitors | 410,000 tested, 1.6% active | AID 624417; note: % is set by controls: 0 for no effect and ±100 for the full control effect; nearly all actives have a fitted effect of over 55% in size
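HEK293 cells stably co-expressing constitutively active GLP-1R and a cAMP-responsive luciferase reporter were seeded in DMEM with 10% Nu serum, given compounds after 12 h, and incubated 24 h at 37 deg C. Luminescence was then read.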
Active calls of the source: *; i = inactive; ? = inconclusive; / = not tested or not shown; ! = not active in a repeat; [ ] = remark or other dose. Calls come from the whole dose curve; as a rule, active = well fitted curve in the direction sought with a large enough effect; inconclusive = small, poorly fitted or top-dose-only effect, or another doubt; inactive = no such curve, though single readings can be large; an effect the other way counts as inactive or inconclusive. Potency is the fitted concentration of half-maximal effect.

SMILES	HEK293 tox	PTHR1 ag	GLP1R ag	GLP-1R inv ag
COc1cc(Cn2c(=O)sc3ccccc32)ccc1OCCC(C)C	2%	-20%	/	10µM*
Cc1ccc(-n2cc(-c3ccccc3)c3c(N4CCCCC4)ncnc32)cc1	-4%	?	/	-1%
COc1ccc(CCNC(=O)c2cc(Nc3cc(C)cc(C)c3)nc3ccccc23)cc1OC	3%	-43%	-9%	4.5µM*
COc1ccc2cc1Oc1ccc(cc1)CC1c3c(cc(OC)c4c3Oc3cc5c(cc3O4)CCNC5C2)CCN1C (centres undefined)	11µM*	i	-6%	5.6µM*
O=C1c2ccccc2C2=Nc3ccccc3SC(c3cccc(F)c3)C12 (centres undefined)	7.9µM*	-25%	-5%	?
COc1cc(-c2nnc(CSc3nnc(Nc4ccc(C(C)C)cc4)s3)o2)cc(OC)c1OC	11µM*	-6%	11%	?
Cc1cc(C)c2ccc(N)nc2c1O	?	i	-22%	13µM*
COC(=O)c1sc(S(=O)(=O)N2CCN(c3ccccc3F)CC2)c(C(=O)OC)c1C	?	-23%	21%	11µM*
Cc1ccccc1NC(=O)c1ccc2ccccc2c1	4%	-33%	0%	?
O=C(c1ccc(Br)cc1)C(CN1CCOCC1)c1ccccc1 (centres undefined)	?	-46%	-6%	?
CCN(CC)CCNC(=S)Nc1ccc2nc(N3CCN(CC)CC3)cc(C)c2c1	?	-7%	6%	2.5µM*
Cc1ccccc1NS(=O)(=O)c1ccc2[nH]cc(C(=O)NC3CCCCC3)c(=O)c2c1	-23%	-3%	/	10µM*
Cc1cc(C)c2nc(N(CCCN(C)C)C(=O)C3=COCCO3)sc2c1	?	-6%	-9%	4.5µM*
Cc1c(Cl)cccc1NC(=O)CCS(=O)(=O)c1ccc2c(c1)CC(C)N2C(=O)C1CC1 (centres undefined)	-7%	-46%	/	-7%
Cc1ccc(CN2CCCC(CO)(Cc3ccccc3C)C2)s1 (centres undefined)	?	-7%	8%	8.9µM*
Cc1ccc(C(=O)NCc2ccccc2)cc1NC(=O)c1nsc2ccccc12	-23%	-17%	/	?
OCCCc1nc2ccccc2n1CCc1ccccc1	-42%	i	6%	0%
CCn1ccnc1CN(C)Cc1cn(-c2cccc(C)c2)nc1-c1cccc(F)c1	?	?	-3%	13µM*
Cc1cccc(N2CCN(C(=O)c3ccc(Cl)c(S(=O)(=O)N4CCc5ccccc5C4)c3)CC2)c1C	1%	-9%	-3%	7.1µM*
COc1cc(NC(=O)CCc2nc3cccnc3n2Cc2cccs2)cc(OC)c1OC	7%	-43%	/	14%
O=C(Cn1c(-c2cccs2)cc2cc(F)ccc21)NCCc1ccc(Cl)cc1	-1%	-6%	-1%	-31%
C(=N\N1CCN(C2c3ccccc3-c3ccccc32)CC1)/c1cccnc1	-21%	-5%	4%	11µM*
Cc1ccc2cc(NC(=O)c3ccc(C(C)(C)C)cc3)ccc2n1	-35%	-29%	-4%	4µM*
Cc1cc(NS(=O)(=O)c2ccc3nc(-c4ccccc4)[nH]c3c2)ccc1Br	-11%	-42%	-7%	?
O=C(O)c1cccc(N(CCO)CCO)c1	-5%	-58%	5%	0%
SMILES	HEK293 tox	PTHR1 ag	GLP1R ag	GLP-1R inv ag
CCC(C)c1ccc(O)c(NC(=S)NC(=O)c2cccs2)c1 (centres undefined)	-14%	-3%	9%	8.9µM*
CCOC(=O)c1cc(-c2ccccc2C)nn1CC1CC(c2ccc(OC)cc2)=NO1 (centres undefined)	2%	i	26%	11µM*
CN(C)CCNc1nc2sc3c(c2c(=O)n1CCc1ccccc1)CCCCC3	?	i	8%	?
CCOCN(C(=O)Cn1c(CC(C)C)nc2ccccc21)c1c(C)cccc1CC	-13%	-6%	-4%	11µM*
Cc1ccc(C23CC4CC(CC(C(=O)N5CCN(C)CC5)(C4)C2)C3)cc1	12%	i	9%	8.9µM*
Cc1ccccc1C(=O)NC(=S)Nc1ccc(S(=O)(=O)N(C)c2ccccc2)cc1	8%	-10%	-6%	8.9µM*
CCOC(=O)c1c(NC(=O)Cc2ccccc2)sc2c1CC(C)(C)NC2(C)C	0%	-14%	?	?
COc1cc(C2c3c(-c4ccccc4O)n[nH]c3C(=O)N2Cc2ccco2)ccc1OCC(C)C (centres undefined)	-21%	-13%	/	?
CCOC(=O)c1c(NC(=O)COc2ccc(OC)cc2)sc(C(=O)N(CC)CC)c1C	-17%	-41%	/	7.9µM*
CC1(C)CC2CC(C)(CN2/C=N/c2sc3c(c2C#N)CC(C)(C)NC3(C)C)C1 (centres undefined)	?	11%	17%	1.1µM*
COc1ccc(-c2c(-c3cc(OC)cc(OC)c3)n(C)c3ccc(-c4cccc5[nH]ccc45)cc23)cc1	6%	-13%	-3%	?
COc1cc(/C=N/NS(=O)(=O)c2ccc(C)cc2)ccc1OCc1ccc(C(=O)O)cc1	-10%	-30%	-8%	2.8µM*
COc1cccc(CNCCSc2nnnn2-c2ccccc2)c1OC	-3%	-6%	/	-13%
Cc1ccc(CN2C(=O)C3(c4ccccc42)N(c2cccc(C(F)(F)F)c2)C(=O)CS3(=O)=O)cc1 (centres undefined)	0%	-16%	-2%	?
O=Cc1cn(CCC(=O)O)nc1-c1cccc(Br)c1	-3%	-2%	-4%	6%
Cc1ccccc1C(=O)N1CCC(C(=O)Nc2nccs2)CC1	-16%	i	3%	-10%
CCOc1ccccc1CNC(=O)c1cn(-c2ccc(OC)cc2)c(=O)c2ccccc12	13%	20%	/	-7%
COc1cccc(CNC(=O)c2ccc(CN3CC(=O)N4CCCCC4C3=O)cc2)c1 (centres undefined)	1%	i	/	10%
Cc1cc(/C=C2/SC(=S)N(c3cccc(C(F)(F)F)c3)C2=O)c(C)n1-c1cccnc1	-18%	-35%	6%	5µM*
CCOC(=O)C1CCN(C(=O)CN2c3ccc(C(C)C)cc3-c3ccccc3S2(=O)=O)CC1	-13%	-5%	/	?
CC(=O)N1N=C(c2ccc(Br)cc2)CC1c1cccc([N+](=O)[O-])c1 (centres undefined)	-5%	-21%	-7%	11µM*
CCCCCOc1ccc(C(=O)N(Cc2ccccc2)C2CCS(=O)(=O)C2)cc1 (centres undefined)	4%	-65%	/	?
CC1CCN(C(=O)CSc2c(C(C)C)cnc3c2c(=O)n(C)c(=O)n3C)CC1	-19%	-2%	/	?
CCNC(=O)CON=C1c2ccccc2-c2ccccc21	-12%	-3%	?	?
O=S(=O)(NCc1nc2cccnc2n1Cc1ccccc1Cl)c1ccc(F)c(Cl)c1	5%	-4%	/	?
COc1ccc(C(=O)C2CCCN(Cc3cc(Cl)ccc3O)C2)c(OC)c1 (centres undefined)	-14%	-92%	12%	?
